From PubChem BioAssay
MITF TRPM1 inh: inhibitors of MITF-driven TRPM1 promoter in melanoma cells | AID 488899 | SK-MEL-5 TRPM1 promoter luciferase, 24 h | inhibition, % at 12.5 µM | hit rate 0.83% among 330,000;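 active = mean inhibition across replicates of 60% or more, whatever share of single replicates reaches that level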
C2C12 statin: suppression of simvastatin myotoxicity; C2C12 myotubes + simvastatin, ATP luminescence, 48 h; scaled: DMSO 0, geranylgeraniol control 100; rescue of ATP level, % at 7.49 µM; hit rate 0.78% among 330,000; AID 602340;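 active = mean ATP rescue above about 67%, or every replicate alone reaching that limit, limit read from the data, passing the limit was not always enough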;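 also: myotubes were challenged with 10 µM simvastatin during compound exposure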
MITF TRPM1 HTS: activators of MITF-driven TRPM1 promoter activity in SK-MEL-5 cells. SK-MEL-5 TRPM1-promoter luciferase, 24 h; % of positive control, neutral wells = 0. activation, % at 12.5 µM. hit rate 0.75% among 300,000. AID 588334;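 active = mean activation of at least 80% with every replicate also reaching 80%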;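 also: 0% = neutral control wells and 100% = parthenolide positive control wells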
Wnt bcat act: activates Wnt/beta-catenin signaling in a reporter cell assay | activator, plate reader | activation, % at 9.35 µM | hit rate 1.2% among 300,000 | AID 743398; in the data active = activation above about 30%, passing the limit was not always enough;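 also: 0% = neutral control wells and 100% = positive control wells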
LMP1 NFkB inh: Epstein-Barr LMP1 NF-kappaB reporter inhibition | LMP1-induced NF-kappaB luciferase reporter cells, luminescence | inhibition, % at 12.5 µM | hit rate 0.69% among 350,000; in the data active = inhibition above about 41%;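 also: 0% = neutral control wells and 100% = reference inhibitor control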
esBAF inh: SWI/SNF esBAF complex inhibition | mouse ES cells, Bmi1-luciferase knock-in reporter, 24 h; 100% = twice the neutral-well signal | reporter increase, % at 12.5 µM | hit rate 2% among 350,000; in the data active = activation above about 40%;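 also: 0% = median of the plate's neutral control wells and 100% = double that signal; a rise in the Bmi1 reporter signal indicates esBAF inhibition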
Numbers without * were called inactive; ? = inconclusive; nt = no result shown. Only some compounds are listed: those with a hit (about 4% of all), similar ones and a draw of the others.

SMILES	MITF TRPM1 inh	C2C12 statin	MITF TRPM1 HTS	Wnt bcat act	LMP1 NFkB inh	esBAF inh
Cc1ccccc1NC(=O)c1nc(S(C)(=O)=O)ncc1Cl	28	?	nt	-3	-22	-6
CN(C)c1ccc(/C=C/c2nc3ccccc3c(=O)[nH]2)cc1	52	nt	-50	16	48*	nt
CCOc1cccc(N2C(=O)CC(NCc3ccc(S(N)(=O)=O)cc3)C2=O)c1 (configuration not stated)	2	78*	0	-2	-8	-7
CC(=O)c1ccc(NC(=O)CCc2c(C)nc3ncnn3c2C)cc1	-21	-4	17	23	-23	48*
CSc1ccc(S(=O)(=O)Nc2ccc(N3CCOCC3)c(Cl)c2)cc1	11	26	-8	-2	-2	8
CCN1CCN(Cc2ccc(NC(=O)c3cc(NC(=O)c4cnn(-c5ccccc5)c4N)cc(OC)c3)cc2C(F)(F)F)CC1	79*	-62	-76	-5	5	-73
COc1ccc(S(=O)(=O)Nc2ccc(O)c3ccccc23)cc1	69*	-37	-66	nt	-8	7
O=[N+]([O-])c1ccc(/C=N/n2c(-c3ccccc3)n[nH]c2=S)cc1	-11	5	9	-1	1	-4
O=S(=O)(NCCc1ccccc1)c1cccs1	-4	-53	3	1	3	-1
COC(=O)c1ccc2nc(-c3ccco3)c(Cc3ccccc3)n2c1	nt	83*	nt	1	nt	11
COc1ccc(NS(=O)(=O)c2ccc3oc(SC4CCOC4=O)nc3c2)cc1 (configuration not stated)	14	-1	nt	-1	4	-11
O=C(COC(=O)C1CC1)Nc1ccc2c(c1)OCO2	-11	nt	11	47*	-13	nt
Cc1ccc(S(=O)(=O)N(C)C[C@@H]2Oc3ccc(NC(=O)Cc4ccccc4)cc3CC(=O)N([C@H](C)CO)C[C@@H]2C)cc1	nt	33	nt	nt	nt	4
COc1ccc(C2C(C(=O)c3cccs3)=C(O)C(=O)N2c2cccc(C)n2)cc1 (configuration not stated)	-6	nt	nt	5	-4	nt
COc1ccc2[nH]c3c(=O)n(CCN4CCOCC4)cnc3c2c1	-2	-14	-3	8	0	4
Brc1ccc2oc3c(N4CCOCC4)ncnc3c2c1	-2	-36	9	7	1	48*
Cc1nn(-c2ccccc2)c(Cl)c1/C=N/Nc1nc2ccccc2n1C	-52	nt	53	?	-23	nt
Cc1cc(C=C2C(=O)c3ccccc3C2=O)c(C)n1-c1ccc(C(=O)O)cc1	1	4	-1	-1	0	18
COc1ccc(NC(=O)c2ccco2)cc1NC(=O)c1c(OC)cccc1OC	14	-3	-15	6	-4	6
CC(=O)Nc1cnc(-c2ccc3c(c2)OCO3)cn1	nt	9	nt	40*	nt	19
CC(=O)Nc1cccc(OCCCOc2ccc([N+](=O)[O-])cc2)c1	-24	nt	19	1	0	nt
CCCn1c(=O)c(C(=O)Nc2ccccc2C)c(O)c2ccccc21	13	-21	-13	-2	-12	19
Cc1cnc(C(=O)OCC(=O)Nc2ccc(OCc3ccccc3)cc2)cn1	-91	-7	96*	32*	-22	?
Cc1ccc(C(=O)C[n+]2ccccc2)cc1	0	-6	1	4	68*	44
Cc1cc(C(=O)NCCc2ccccc2)ccc1[N+](=O)[O-]	-82	-7	92*	17	-20	25
SMILES	MITF TRPM1 inh	C2C12 statin	MITF TRPM1 HTS	Wnt bcat act	LMP1 NFkB inh	esBAF inh
O=C(N/N=C/c1cccc(F)c1)c1c(O)c2ccccc2[nH]c1=O	42	nt	-44	-4	9	nt
S=C(NCc1ccncc1)Nc1ccc(Br)cc1Cl	8	nt	-6	-1	7	nt
Cc1ccc(O)c(N=CC2=C(O)c3ccccc3C2=O)c1	-34	12	37	117*	-23	78*
CSc1ccccc1NS(=O)(=O)c1ccc2c(c1)OCCO2	8	92*	-8	-3	-1	-5
O=C(NC(NNc1ccc([N+](=O)[O-])cc1)(C(F)(F)F)C(F)(F)F)c1ccc(F)cc1	7	nt	-7	0	0	nt
CCNC(=O)C[C@@H]1CC[C@H]2[C@H](COc3ccc(NC(=O)Nc4cccc(F)c4)cc3C(=O)N2C)O1	nt	1	nt	nt	nt	-8
CC(C)CC#Cc1cnc2c(c1)C(=O)N([C@@H](C)CO)C[C@H](C)[C@@H](CN(C)C(=O)NC1CCCC1)O2	nt	nt	nt	nt	nt	5
CC(=O)c1ccc(Oc2ccc(C(C)=O)cc2)cc1	-29	21	32	15	-24	42*
CCOC(=O)c1sc(N(Cc2ccccc2)C(=O)COC(=O)c2ccc(O)cc2)nc1C	31	nt	-29	11	53*	nt
COc1ccccc1OCC(=O)Nc1ccc2c(c1)OCO2	-44	20	46	10	-8	35
O=C(Nc1ccc2nn(-c3ccccc3)nc2c1)c1ccco1	-94	-21	nt	nt	-30	62*
COC(=O)C1C(=O)c2c([nH]c(C(=O)OC3CCCC3)c2C)CC1C (configuration not stated)	-104	-55	107*	nt	-61	76*
C=CCSc1nnc(CCCCCN2C(=O)c3cccc4cccc(c34)C2=O)o1	38	nt	-34	-5	59*	nt
COc1ccccc1-c1nnc(-c2ccc(C)cc2)o1	-63	nt	nt	-1	-12	nt
COCC(=O)N(C)C[C@@H]1Oc2ncc(C#Cc3ccc(OC)cc3)cc2C(=O)N([C@@H](C)CO)C[C@H]1C	nt	18	nt	nt	nt	14
O=C(/C=C/c1ccc(Cl)c(Cl)c1)Nc1cccnc1	-84	-25	?	2	-13	42*
OCCNCc1ccc(OCc2ccc(Cl)cc2Cl)cc1	-23	-18	24	34*	-5	18
Cc1ccc(Cl)cc1NC(=S)NCc1cccn1C	7	nt	-9	nt	3	nt
Cc1csc(NC(=O)Cc2ccc(F)cc2)n1	-36	-6	42	-1	-18	64*
COc1ccc(C(=O)N2CCN(c3ncnc4c(-c5ccccc5)nsc34)CC2)cc1	8	-8	nt	0	10	5
COc1ccccc1C1Nc2ccccc2NC2=C1C(=O)CC(C)(C)C2 (configuration not stated)	-19	15	12	0	5	-4
CCOC(=O)C1(Cc2ccccc2)CCCN(C(=O)c2cn[nH]c2)C1 (configuration not stated)	-6	0	0	-1	2	3
CCc1ccc(C(=O)N/N=C(\C)c2cccnc2)s1	-108	-1	109*	11	-16	43*
CC(C)(C)c1cc(C(F)(F)F)c(C#N)c(=O)[nH]1	8	120*	-13	-4	4	1
O=C(c1ccccc1)N1CCN(CC(O)COc2cccc3ccccc23)CC1 (configuration not stated)	9	1	nt	2	4	-2
O=C1C(C=Nc2ccccc2)=C(O)c2ccccc21	-27	nt	29	12	11	56*
O=C(Nc1ccccc1)N1CCCC2CCCCC21 (configuration not stated)	-62	nt	61	-2	-12	52*
COC(=O)c1c(C)[nH]c(C(=O)C(C)OC(=O)C2CC(=O)N(CCc3ccccc3)C2)c1C (configuration not stated)	8	18	-7	50*	3	-5
CC(C)Cc1ccc(C(C)C(N)=NCCc2ccccc2)cc1 (configuration not stated)	71*	-74	-69	-2	-1	-84
